SMILES strings stand for the structures. This is part of a sample that, as a whole, favours compounds with a hit. Of some 83,000 tested, about 20% had one in any assay.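 Method: cells in 96-well plates; compound added at one concentration; 48 h incubation; percent growth measured; values under 10 scored active.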 Unmarked numbers belong to inactive results. Activity calls are given as the source filed them.

Some test systems named below: NCI-H23 lung; NCI-H226 lung; NCI-H322M lung; HOP-62 NSCLC; NCI-H460 lung; HOP-92 NSCLC; NCI-H522 lung; A549/ATCC NSCLC; 786-0 renal; COLO 205 colon; DU-145 prostate; K-562 leukemia; MALME-3M melanoma; MDA-MB-231 breast; RXF 393 renal; SF-268 CNS; SF-295 CNS; SF-539 CNS; UACC-257 melanoma; M14 melanoma.
Assay in all cases: NCI-60 one-dose screen, 48 h (100 = growth as untreated, 0 = no growth, -100 = all killed)
What all share (details): 10 µM unless noted

For the compound `CCCCC[C@H]1CC=C2C(=O)C=C[C@@H]2CC=CCCCC(=O)O[C@@H](CCCCC)CC=C2C(=O)C=C[C@@H]2CC=CCCCC(=O)O[C@@H](CCCCC)CC=C2C(=O)C=C[C@@H]2CC=CCCCC(=O)O1`, the growth with NCI-H23 lung is -16.4% [8.75 µM] (active); with NCI-H226 lung, 6.47% [8.75 µM] (active); in the assay with NCI-H322M lung it was 17.9% [8.75 µM]; with HOP-62 NSCLC it was -10.6% [8.75 µM] (active); in the assay with NCI-H460 lung it was 0.981% [8.75 µM] (active); in the assay on HOP-92 NSCLC, -47.7% [8.75 µM] (active). Besides, the growth was -48.5% [8.75 µM] (active) with NCI-H522 lung; -29.7% [8.75 µM] (active) in the assay on A549/ATCC NSCLC; -48.7% [8.75 µM] (active) in the assay on 786-0 renal; -30.7% [8.75 µM] (active) with COLO 205 colon; 10.6% [8.75 µM] with DU-145 prostate; 5.31% [8.75 µM] (active) with K-562 leukemia. Further, the growth is -14.3% [8.75 µM] (active) in the assay on MALME-3M melanoma; -37.2% [8.75 µM] (active) with MDA-MB-231 breast; -65.4% [8.75 µM] (active) in the assay on RXF 393 renal; 14.4% [8.75 µM] with SF-268 CNS; 2.07% [8.75 µM] (active) in the assay on SF-295 CNS; -8.63% [8.75 µM] (active) with SF-539 CNS. Besides, the growth was -3.87% [8.75 µM] (active) with UACC-257 melanoma and -26.3% [8.75 µM] (active) in the assay with M14 melanoma.

Regarding `C/C(Cc1ccc(Cl)cc1)=C(/c1ccc(Cl)cc1)c1ccc(OCCN2CCCC2)cc1`, the growth in the assay on NCI-H23 lung was 78.7%; in the assay on NCI-H226 lung, 96.4%; in the assay with NCI-H322M lung, 93.4%; in the assay with HOP-62 NSCLC it was 91.7%; in the assay with NCI-H460 lung, 35.9%; in the assay on HOP-92 NSCLC, 60.8%. Further, the growth in the assay on NCI-H522 lung is 73.7%; in the assay on A549/ATCC NSCLC, 69.8%; in the assay on 786-0 renal it was 86%; in the assay on COLO 205 colon, 61.6%; in the assay on DU-145 prostate, 87%; in the assay with K-562 leukemia, 15.2%. In addition, the growth with MALME-3M melanoma was 77.7%; in the assay on MDA-MB-231 breast, 89.2%; in the assay on RXF 393 renal, 86.3%; in the assay on SF-268 CNS it was 92.4%; with SF-295 CNS it was 92.9%; in the assay with SF-539 CNS it was 89.7%. The growth in the assay on UACC-257 melanoma is 79.7%; with M14 melanoma, 78.2%.

Take `Cn1cccc1/C=C1/SC(=S)N(CCc2ccc(O)cc2)C1=O`: the growth was 79.5% in the assay on NCI-H23 lung; 87.8% with NCI-H226 lung; 87.3% in the assay with NCI-H322M lung; 56.3% with HOP-62 NSCLC; 33.6% in the assay on NCI-H460 lung; 88.3% in the assay on HOP-92 NSCLC. Also, the growth was 47.8% with NCI-H522 lung; 61.5% in the assay on A549/ATCC NSCLC; 64.4% with 786-0 renal; 103% with COLO 205 colon; 82.3% in the assay with DU-145 prostate; 18.6% in the assay on K-562 leukemia. The growth in the assay with MALME-3M melanoma is 36.7%; with MDA-MB-231 breast, 59.1%; in the assay on RXF 393 renal, 76.6%; in the assay on SF-268 CNS it was 74%; in the assay with SF-295 CNS it was 37.6%; in the assay with SF-539 CNS it was 43.6%. Further, the growth was 74.1% in the assay on UACC-257 melanoma and 19.9% in the assay on M14 melanoma.

For `C=C1C(=O)O[C@H]2[C@H]1CC/C(COC(=O)NCc1c[nH]c3ccccc13)=C\CC[C@@]1(C)O[C@@H]21`, the growth in the assay with NCI-H23 lung was 68.3%; in the assay with NCI-H226 lung it was 88.8%; with NCI-H322M lung, 84.5%; with HOP-62 NSCLC it was 65.2%; with NCI-H460 lung, 74.7%; with HOP-92 NSCLC, 107%. For the same compound, the growth in the assay with NCI-H522 lung was -35.2% (active); with A549/ATCC NSCLC, 82.5%; in the assay on 786-0 renal it was 44.6%; in the assay on COLO 205 colon, -20.4% (active); with DU-145 prostate, 29.2%; in the assay on K-562 leukemia, 12.7%. Also, the growth with MALME-3M melanoma is 52.7%; with MDA-MB-231 breast it was 42%; in the assay with RXF 393 renal, 17.5%; in the assay on SF-268 CNS it was 70.8%; in the assay on SF-295 CNS, 94.6%; in the assay with SF-539 CNS, 7.38% (active). Further, the values for the growth with UACC-257 melanoma and with M14 melanoma were 75.2% and 48.7%, respectively.

For `COC(=O)[C@]12CC[C@@H](C(C)=O)[C@@H]1[C@H]1CC[C@@H]3[C@@]4(C)C/C(=C/c5cccnc5)C(=O)C(C)(C)[C@@H]4CC[C@@]3(C)[C@]1(C)CC2`, the growth in the assay with NCI-H23 lung is 53.2%; in the assay on NCI-H226 lung, 48.1%; in the assay with NCI-H322M lung it was 93.9%; in the assay on HOP-62 NSCLC, 103%; in the assay on NCI-H460 lung, 70.9%; in the assay with HOP-92 NSCLC it was 66.7%. Moreover, the growth in the assay with NCI-H522 lung was 47.5%; in the assay with A549/ATCC NSCLC it was 51.4%; in the assay with 786-0 renal, 84.9%; in the assay on COLO 205 colon, 82.5%; in the assay with DU-145 prostate, 68.8%; in the assay with K-562 leukemia it was 18.3%. Besides, the growth was 29.9% in the assay on MALME-3M melanoma; 76.6% with MDA-MB-231 breast; 30.9% in the assay on RXF 393 renal; 68.6% in the assay with SF-268 CNS; 75.3% with SF-295 CNS; 81% with SF-539 CNS. Also, the results for the growth in the assay with UACC-257 melanoma and in the assay with M14 melanoma were 58.1% and 56.7%, respectively.

For the compound `CC1(C)CC[C@]2(CO)CC[C@]3(C)C(=CC[C@@H]4[C@@]5(C)CC[C@H](NCO)C(C)(C)[C@@H]5CC[C@]43C)[C@@H]2C1`, the growth in the assay on NCI-H23 lung was -64.8% (active); in the assay on NCI-H226 lung, 43.1%; in the assay on NCI-H322M lung, 7.27% (active); with HOP-62 NSCLC, -32.1% (active); with NCI-H460 lung, -70.5% (active); in the assay on HOP-92 NSCLC it was 22.2%. Also, the growth with NCI-H522 lung is -29.5% (active); in the assay with A549/ATCC NSCLC, -50% (active); with 786-0 renal, -80% (active); in the assay with COLO 205 colon, -71.5% (active); in the assay on DU-145 prostate it was -49.9% (active); in the assay on K-562 leukemia it was -36.8% (active). In addition, the growth with MALME-3M melanoma was -76.3% (active); in the assay with MDA-MB-231 breast, -80% (active); in the assay on RXF 393 renal it was -88% (active); in the assay with SF-268 CNS, 63.1%; in the assay with SF-295 CNS, -30.5% (active); in the assay with SF-539 CNS, -18.5% (active). Further, the growth was 10.5% with UACC-257 melanoma and -53% (active) in the assay with M14 melanoma.

With `Cn1cc(-c2csc(-c3cn(CCN)c4ccc(F)cc34)n2)c2cccnc21`, the growth is 72.4% with NCI-H23 lung; 80.2% in the assay on NCI-H226 lung; 73% in the assay on NCI-H322M lung; 64.7% in the assay with HOP-62 NSCLC; 23.4% in the assay with NCI-H460 lung; 48.5% in the assay with HOP-92 NSCLC. Moreover, the growth in the assay on NCI-H522 lung is 81.2%; in the assay on A549/ATCC NSCLC, 42%; with 786-0 renal it was 79.4%; in the assay with COLO 205 colon, 67.1%; in the assay on DU-145 prostate it was 68.5%; in the assay with K-562 leukemia, 11.4%. Besides, the growth in the assay on MALME-3M melanoma is 87.4%; with MDA-MB-231 breast, 59.9%; with RXF 393 renal, 82.6%; with SF-268 CNS it was 85.9%; in the assay with SF-295 CNS, 92.4%; with SF-539 CNS, 80.1%. Further, the growth was 100% with UACC-257 melanoma and 81.4% in the assay on M14 melanoma.

With `C[Si](C)(C)Cc1ccccc1`, the growth in the assay on NCI-H23 lung was 102%; with NCI-H226 lung, 114%; in the assay on NCI-H322M lung, 119%; in the assay on HOP-62 NSCLC, 99.9%; in the assay on NCI-H460 lung it was 120%; in the assay on HOP-92 NSCLC, 110%. For the same compound, the growth in the assay on NCI-H522 lung is 139%; with A549/ATCC NSCLC it was 120%; in the assay with 786-0 renal it was 98%; with COLO 205 colon, 139%; in the assay on DU-145 prostate, 125%; in the assay with K-562 leukemia it was 126%. The growth in the assay on MALME-3M melanoma is 115%; in the assay with MDA-MB-231 breast, 115%; in the assay on RXF 393 renal it was 132%; in the assay on SF-268 CNS it was 122%; in the assay with SF-295 CNS, 103%; in the assay with SF-539 CNS it was 107%. Moreover, the growth is 112% in the assay with UACC-257 melanoma and 104% in the assay with M14 melanoma.

For the origin of these results see PubChem BioAssay (NCI).
